Our source for the composite z-score values is PubChem BioAssay.

The assay can be described thus: binders of probe aFGF2 on microarray, primary screen, stem cell growth factor project, biochemical, small-molecule microarray, fluorescence 635/667 (AID 1067).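 Also: measures binding of biotinylated aFGF2 protein to printed compounds on slides; z-score merges feature fluorescence and signal-to-noise across triplicate slides.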 The settings on record: higher = more signal.
With `CC#CC(=O)Oc1ccc(Br)cc1C=CC(=O)OCC`, the composite z-score was -0.0304. `CCCC(=O)N(CCc1c[nH]c2ccccc12)[C@@H]1CC(C(=O)NCCO)=C[C@H](Oc2c(I)cc(CO)cc2OC)[C@H]1O` returned a composite z-score of -0.0692. For `COCCOC(=O)N1C(=O)[C@@]2(c3ccccc31)[C@H](C(=O)N1CCCCCCC1)[C@H]1C(=O)O[C@H](c3ccccc3)[C@H](c3ccccc3)N1[C@@H]2c1ccc(OCCO)cc1` the value was 1.09; for `CCOC(=O)C[C@H]1[C@H](OC(=O)c2cc3ccccc3oc2=O)[C@@H](NC(=O)CC(C)C)c2cc(OCCCO)ccc2N1C(=O)c1ccccc1`, -0.0327. For `O=C1OCC=C[C@H]2OC34C=CCN(CCN5CCOCC5)C(=O)[C@H]3N(CCO)C(=O)[C@@H]4[C@@H]12` (stereo not given in full) the value was -0.0985; for `COCC(=C=CC[C@H](O)c1cccc(OCCO)c1)CCO`, -0.0347; for `C#CCN1[C@H](/C=C/C2CC2)[C@H](Cc2ccccc2)OC(=O)[C@@H]1Cc1ccccc1`, -0.144. `O[C@@H](Cc1ccccc1)[C@@H](/C=C/C1CC1)NCc1cccc(Cl)c1`: the composite z-score was -0.224. For `C=C(/C(=C/C[C@H](OC(C)=O)c1ccc(OCCO)cc1)c1cc(C(=O)OC)ccc1OC)C(C)C` the value was -0.145; for `CCCC[C@@H]1C[C@H]1[C@@H](NC(=O)c1cccnc1)c1ccc(Cl)cc1`, -0.423; for `CC(C)[C@@H](C(=O)O)n1cc(C2(O)CCCCC2)nn1`, -0.183. As for `CC(C)CCC[C@@H](C)[C@H]1CC[C@@]2(C)C3=C(CC[C@]12C)[C@@]1(C)CC[C@H](OC(=O)c2ccc(C(F)(F)F)nc2)C(C)(C)C1CC3` (stereo not given in full), the composite z-score is -0.103. To `O=C1O[C@@H](c2ccccc2)[C@@H](c2ccccc2)N2[C@@H](c3ccc(OCCO)cc3)[C@]3(C(=O)Nc4ccc(C#CC5=CCCCC5)cc43)[C@@H](C(=O)N3CCCCCCC3)[C@H]12` belongs 0.753; to `CC(C)NC(=O)[C@@]1(Cc2ccccc2I)c2ccccc2C(=O)N(Cc2ccccc2Cl)[C@H]1c1ccc(CO)cc1`, 0.028; to `COc1ccc([Si](C)(C)[C@H]2[C@H](CCO)O[C@@]3(C(=O)N(Cc4ccccc4)c4ccc(N5CCCCC5=O)cc43)[C@@H]2C)cc1`, -0.0428. For `COc1ccc([C@H]2C[C@H]3C(Br)=C[C@@]2(CO)C(=O)[C@]32CO2)cc1` the value was -0.0563; for `CO[C@H]1O[C@H](CO)[C@@H](OC(=O)Nc2ccc(Oc3ccccc3)cc2)[C@H](OC(=O)Nc2ccc3c(c2)OCO3)[C@@H]1OC(=O)Nc1ccc2c(c1)OCO2`, -0.0493; for `O=C(NC1CC1)[C@@H]1c2ccccc2C(=O)N(C2Cc3ccccc3C2)[C@H]1c1ccc(CO)cc1`, -0.0618. For `CC(C)=CCCC(C)=CC(O)C1C=CC2C(=O)N(c3ccccc3)C(=O)C2N1Nc1ccc(C(C)C)cc1` (stereo not given) the value was 0.0218; for `C=CC[C@]1(C(N)=O)N=C(c2ccc(OCCCO)cc2)O[C@H]1c1ccccc1`, -0.0286; for `COc1cc2c(cc1O)C(c1cccs1)N(Cc1cccc(OC(F)(F)F)c1)CC2` (stereo not given), -0.114. For `C=C(CCCC)C(=O)CC[C@@H](OC(C)=O)c1ccc(CO)o1`, the composite z-score is -0.0729. For `O=C(CS)NCCCCCNC(=O)[C@H]1C[C@H]2C(=O)NCC(=O)N2[C@H]1c1ccc(O)cc1` the value was -0.159. For `COC(=O)[C@H](Cc1ccccc1)N[C@H](/C=C/C1CC1)[C@@H](O)Cc1ccccc1` the value was -0.202; for `C=C(CCCC)C(=O)CC[C@H](OC(=O)c1cccnc1)c1ccc(OCCO)cc1`, -0.116; for `O=C1O[C@@H](c2ccccc2)[C@@H](c2ccccc2)N2[C@@H](c3ccccc3OCCO)[C@]3(C(=O)Nc4ccc(C#CC5(O)CCCCCC5)cc43)[C@@H](C(=O)N3CCN(c4ncccn4)CC3)[C@H]12`, 0.0182. To `C=CCN1C(=O)[C@]2(O[C@H](CCO)[C@@H]([Si](C)(C)c3ccc(OC)cc3)[C@@H]2C)c2cc(N(C=O)c3ccccc3)ccc21` belongs -0.0583. As for `C=C(C(=O)CC[C@H](OC(C)=O)c1ccccc1OCCO)C(C)C`, the composite z-score was -0.0985. For `COC(=O)[C@@]1(Cc2ccc(OC)cc2)[C@H]2c3cc(C(=O)N4CCCC4)n(Cc4nc5ccccc5[nH]4)c3C[C@H]2CN1C(=O)c1ccccc1` the value was 0.417; for `CC(c1ccccc1)C(O)C1C=CC2C(=O)N(c3ccccc3)C(=O)C2N1Nc1ccccc1` (stereo not given), 0.0878; for `CCCC[C@H]1C[C@@H]1[C@@H]1N(P(=O)(c2ccccc2)c2ccccc2)C[C@@](O)(c2ccccc2)CC12CC2`, 0.183. To `COCC(=C=CC[C@H](O)c1ccccc1OCCO)CCO` belongs -0.0747; to `O=C1C[C@@](C(=O)NCc2ccccc2)(c2ccc([N+](=O)[O-])cc2)[C@@H](c2ccc(CO)cc2)N1CC12CC3CC(CC(C3)C1)C2`, 0.0024; to `COC(=O)c1c(CC[C@@H](CO)NC(=O)N[C@H](Cc2ccccc2)Cn2cc(-c3ccccn3)nn2)oc(C(C)=O)c1C(=O)OC`, -0.083. For `COC(=O)[C@]1(CCC(=O)OC(C)(C)C)N=C(c2ccc(OCCCO)cc2)O[C@@H]1c1ccccc1` the value was 0.0679.
